Test results: the supplement of paper PMC10849652
Of roughly 8,800 targets only a part is listed; those with a hit were picked by preference. About 0.5% of all pairs of compound and target were hits. Values without a mark were called inactive.

Columns and labels:
Assay in all cases: log2 fold change, soluble protein after heating vs DMSO (PISA); higher = thermal stabilisation; K562 lysate, 10 uM; active = over 0.2 and 3.5 SD of the protein, either way, in both replicates (recomputed)
vemurafenib = compound: CCCS(=O)(=O)Nc1ccc(F)c(C(=O)c2c[nH]c3ncc(-c4ccc(Cl)cc4)cc23)c1F [vemurafenib]
Method in brief: (§1)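 Pellets of K562 cells were dounce-homogenised in PBS pH 7.4 with 1 mM MgCl2, and the crude extract was held at 1 mg/mL protein for a 30 min treatment with 10 μM compound. Aliquots were heated for 3 min over 48°C-58°C and pooled before NP-40 was added to 0.5% at 4°C. The supernatant from 21,000xg for 90 min was quantified by TMTpro 16plex LC-MS/MS with channel sums equalised. Values are reported from duplicates as log-two fold change in thermal stability relative to solvent controls.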

[1] = compound: CCCS(=O)(=O)Nc1ccc(F)c(C(=O)c2c[nH]c3ncc(Cl)cc23)c1F
Method in brief: as §1

barasertib = compound: CCN(CCCOc1ccc2c(Nc3cc(CC(=O)Nc4cccc(F)c4)[nH]n3)ncnc2c1)CCOP(=O)(O)O [barasertib]
Method in brief: as §1

[2] = compound: CC[C@@H]1C(=O)N(C)c2cnc(Nc3ccc(C(=O)NC4CCN(C)CC4)cc3OC)nc2N1C1CCCC1
Method in brief: as §1

volasertib = compound: CC[C@@H]1C(=O)N(C)c2cnc(Nc3ccc(C(=O)N[C@H]4CC[C@H](N5CCN(CC6CC6)CC5)CC4)cc3OC)nc2N1C(C)C [volasertib]
Method in brief: as §1

[3] = compound: CCn1c(C(=O)N(C2CC2)C2CC2)cc2c3c(ncn3C)c(Nc3cc(C)n(C)n3)nc21
Method in brief: as §1

[4] = compound: CCn1cc(-c2ccnc3[nH]c(-c4cccc(CN(C)C)c4)cc23)c(-c2ccc(NC(=O)N(C)C)cc2)n1
Method in brief: as §1

[5] = compound: CN1CCC(CNc2ccc3ncc(-c4cccc(OC(F)(F)F)c4)n3n2)CC1
Method in brief: as §1

saracatinib = compound: CN1CCN(CCOc2cc(OC3CCOCC3)c3c(Nc4c(Cl)ccc5c4OCO5)ncnc3c2)CC1 [saracatinib]
Method in brief: as §1

sotrastaurin = compound: CN1CCN(c2nc(C3=C(c4c[nH]c5ccccc45)C(=O)NC3=O)c3ccccc3n2)CC1 [sotrastaurin]
Method in brief: as §1

alvocidib = compound: CN1CC[C@H](c2c(O)cc(O)c3c(=O)cc(-c4ccccc4Cl)oc23)[C@H](O)C1 [alvocidib]
Method in brief: as §1

Tubastatin A = compound: CN1CCc2c(c3ccccc3n2Cc2ccc(C(=O)NO)cc2)C1 [Tubastatin A]
Method in brief: as §1

[6] = compound: CNC(=O)C1=CC=CC=C1NC2=NC(=NC=C2Cl)NC3=C(C=C(C=C3)N4CCOCC4)OC
Method in brief: as §1

defactinib = compound: CNC(=O)c1ccc(Nc2ncc(C(F)(F)F)c(NCc3nccnc3N(C)S(C)(=O)=O)n2)cc1 [defactinib]
Method in brief: as §1

[7] = compound: CNc1nc(-c2ccc3c(N)n[nH]c3c2)cc(N2C[C@@H](C(=O)NC3CCCCC3)CC[C@H]2C)n1
Method in brief: as §1

encorafenib = compound: COC(=O)N[C@@H](C)CNc1nccc(-c2cn(C(C)C)nc2-c2cc(Cl)cc(NS(C)(=O)=O)c2F)n1 [encorafenib]
Method in brief: as §1

[8] = compound: COC(=O)[C@H](CCSC)NC(=O)C1=C(C=C(C=C1)NC[C@H](CS)N)C2=CC=CC=C2
Method in brief: as §1

alisertib = compound: COc1cc(Nc2ncc3c(n2)-c2ccc(Cl)cc2C(c2c(F)cccc2OC)=NC3)ccc1C(=O)O [alisertib]
Method in brief: as §1

[9] = compound: COc1cc2nc(-c3cc(F)ccc3O)nc(N[C@@H]3CNC[C@H]3C(C)(C)O)c2cc1OC
Method in brief: as §1

gefitinib = compound: COc1cc2ncnc(Nc3ccc(F)c(Cl)c3)c2cc1OCCCN1CCOCC1 [gefitinib]
Method in brief: as §1

UniProt Q86U06, sequence (Q86U06 whole entry, looked up): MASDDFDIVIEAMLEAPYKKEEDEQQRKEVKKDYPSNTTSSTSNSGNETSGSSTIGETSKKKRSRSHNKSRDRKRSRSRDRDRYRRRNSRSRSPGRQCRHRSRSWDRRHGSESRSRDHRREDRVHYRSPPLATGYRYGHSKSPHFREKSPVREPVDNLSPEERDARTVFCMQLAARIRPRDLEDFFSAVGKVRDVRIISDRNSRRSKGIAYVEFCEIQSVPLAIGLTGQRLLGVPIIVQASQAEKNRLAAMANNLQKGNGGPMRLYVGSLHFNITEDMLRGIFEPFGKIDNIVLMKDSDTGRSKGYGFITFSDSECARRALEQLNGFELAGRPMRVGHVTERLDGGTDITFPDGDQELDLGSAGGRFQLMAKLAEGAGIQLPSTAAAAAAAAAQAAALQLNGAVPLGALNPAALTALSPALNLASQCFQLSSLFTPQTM
UniProt O75880, sequence (O75880 whole entry, looked up): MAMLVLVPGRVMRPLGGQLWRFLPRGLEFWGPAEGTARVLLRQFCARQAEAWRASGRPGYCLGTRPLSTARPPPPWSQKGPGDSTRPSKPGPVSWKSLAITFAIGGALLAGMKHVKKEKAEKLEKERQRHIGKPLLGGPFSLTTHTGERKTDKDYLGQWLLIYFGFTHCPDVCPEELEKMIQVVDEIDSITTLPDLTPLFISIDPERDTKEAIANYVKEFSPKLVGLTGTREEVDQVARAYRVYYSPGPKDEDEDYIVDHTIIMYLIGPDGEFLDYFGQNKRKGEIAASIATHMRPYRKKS
UniProt P35250, sequence (P35250 whole entry, looked up): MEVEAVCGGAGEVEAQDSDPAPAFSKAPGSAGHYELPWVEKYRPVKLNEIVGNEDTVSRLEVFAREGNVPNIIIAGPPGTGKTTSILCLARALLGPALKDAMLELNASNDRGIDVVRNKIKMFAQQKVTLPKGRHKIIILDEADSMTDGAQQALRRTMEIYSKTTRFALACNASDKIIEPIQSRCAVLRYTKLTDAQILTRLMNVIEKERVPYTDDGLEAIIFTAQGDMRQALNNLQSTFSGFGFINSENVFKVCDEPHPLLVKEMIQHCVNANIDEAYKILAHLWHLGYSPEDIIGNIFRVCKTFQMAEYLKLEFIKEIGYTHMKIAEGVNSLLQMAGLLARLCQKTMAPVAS
UniProt Q8TBN0, sequence (Q8TBN0 whole entry, looked up): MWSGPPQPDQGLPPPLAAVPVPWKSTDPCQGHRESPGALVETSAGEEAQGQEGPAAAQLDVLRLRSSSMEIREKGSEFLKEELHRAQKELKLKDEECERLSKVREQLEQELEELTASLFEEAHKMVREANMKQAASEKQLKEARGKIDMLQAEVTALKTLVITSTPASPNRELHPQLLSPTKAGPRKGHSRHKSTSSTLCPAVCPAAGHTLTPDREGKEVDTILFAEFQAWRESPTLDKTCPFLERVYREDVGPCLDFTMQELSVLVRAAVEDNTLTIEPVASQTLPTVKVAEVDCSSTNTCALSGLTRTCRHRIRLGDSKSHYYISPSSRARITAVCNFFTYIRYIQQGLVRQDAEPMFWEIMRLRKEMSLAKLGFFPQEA
UniProt Q02094, sequence (Q02094 whole entry, looked up): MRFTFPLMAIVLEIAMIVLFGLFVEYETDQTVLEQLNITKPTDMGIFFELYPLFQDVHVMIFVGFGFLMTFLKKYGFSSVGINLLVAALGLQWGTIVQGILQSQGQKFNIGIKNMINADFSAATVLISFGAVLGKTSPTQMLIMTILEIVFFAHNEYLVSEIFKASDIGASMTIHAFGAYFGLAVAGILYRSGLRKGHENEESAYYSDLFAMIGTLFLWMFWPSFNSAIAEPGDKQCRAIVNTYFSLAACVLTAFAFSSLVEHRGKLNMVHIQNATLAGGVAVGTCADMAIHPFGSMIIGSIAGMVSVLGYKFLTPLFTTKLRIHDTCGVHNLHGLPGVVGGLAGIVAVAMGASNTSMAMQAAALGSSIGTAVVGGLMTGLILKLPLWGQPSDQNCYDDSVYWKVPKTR
UniProt O75150, sequence (O75150 whole entry, looked up): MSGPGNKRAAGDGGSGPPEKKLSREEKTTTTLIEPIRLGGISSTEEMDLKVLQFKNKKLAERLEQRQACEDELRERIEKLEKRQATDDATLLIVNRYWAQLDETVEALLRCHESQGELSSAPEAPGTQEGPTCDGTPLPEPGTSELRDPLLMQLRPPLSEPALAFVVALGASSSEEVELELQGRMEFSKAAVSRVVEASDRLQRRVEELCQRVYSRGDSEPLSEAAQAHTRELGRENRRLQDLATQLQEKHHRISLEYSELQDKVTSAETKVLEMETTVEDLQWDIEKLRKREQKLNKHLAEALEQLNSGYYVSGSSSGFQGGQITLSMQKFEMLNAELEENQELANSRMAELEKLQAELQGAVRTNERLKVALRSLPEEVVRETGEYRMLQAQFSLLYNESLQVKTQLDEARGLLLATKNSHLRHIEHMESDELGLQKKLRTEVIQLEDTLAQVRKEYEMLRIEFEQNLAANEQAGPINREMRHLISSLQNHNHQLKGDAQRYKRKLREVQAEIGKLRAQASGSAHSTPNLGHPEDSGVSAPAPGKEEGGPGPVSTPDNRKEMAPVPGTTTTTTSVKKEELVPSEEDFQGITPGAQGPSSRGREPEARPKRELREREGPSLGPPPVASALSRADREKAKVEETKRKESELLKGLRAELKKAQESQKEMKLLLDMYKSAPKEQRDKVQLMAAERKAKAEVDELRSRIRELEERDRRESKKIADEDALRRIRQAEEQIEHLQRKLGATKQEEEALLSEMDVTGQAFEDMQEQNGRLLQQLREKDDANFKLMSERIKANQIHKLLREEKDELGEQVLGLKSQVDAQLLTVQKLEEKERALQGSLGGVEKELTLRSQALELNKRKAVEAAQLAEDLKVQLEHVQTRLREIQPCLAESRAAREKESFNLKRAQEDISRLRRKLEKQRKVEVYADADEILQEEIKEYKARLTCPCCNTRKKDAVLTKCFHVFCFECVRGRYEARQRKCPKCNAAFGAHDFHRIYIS
UniProt Q9Y6B6, sequence (Q9Y6B6 whole entry, looked up): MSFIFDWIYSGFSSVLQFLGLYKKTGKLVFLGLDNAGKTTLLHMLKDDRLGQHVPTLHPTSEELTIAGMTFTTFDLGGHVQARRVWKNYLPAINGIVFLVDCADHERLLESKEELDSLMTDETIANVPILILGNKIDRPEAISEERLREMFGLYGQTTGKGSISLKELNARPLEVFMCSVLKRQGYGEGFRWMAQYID
UniProt P40938, sequence (P40938 whole entry, looked up): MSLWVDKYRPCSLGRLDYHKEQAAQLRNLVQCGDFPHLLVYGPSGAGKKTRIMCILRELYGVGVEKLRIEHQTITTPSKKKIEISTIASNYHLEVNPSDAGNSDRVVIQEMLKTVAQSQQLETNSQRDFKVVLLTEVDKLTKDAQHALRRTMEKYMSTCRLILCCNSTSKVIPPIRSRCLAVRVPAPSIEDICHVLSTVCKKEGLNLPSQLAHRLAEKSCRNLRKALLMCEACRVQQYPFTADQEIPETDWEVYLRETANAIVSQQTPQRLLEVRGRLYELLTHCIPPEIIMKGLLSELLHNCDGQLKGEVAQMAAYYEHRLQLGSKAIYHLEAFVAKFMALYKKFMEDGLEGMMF
UniProt P35249, sequence (P35249 whole entry, looked up): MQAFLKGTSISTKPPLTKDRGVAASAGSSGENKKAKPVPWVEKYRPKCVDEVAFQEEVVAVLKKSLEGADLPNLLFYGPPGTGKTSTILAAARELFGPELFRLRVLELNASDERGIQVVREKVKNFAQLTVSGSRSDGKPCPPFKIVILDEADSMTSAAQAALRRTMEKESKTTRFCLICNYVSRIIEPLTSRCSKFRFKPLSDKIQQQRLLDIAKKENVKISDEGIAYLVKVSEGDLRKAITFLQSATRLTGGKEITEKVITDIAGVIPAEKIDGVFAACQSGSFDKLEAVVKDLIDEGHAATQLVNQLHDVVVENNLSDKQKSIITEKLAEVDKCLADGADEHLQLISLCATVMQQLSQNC
UniProt Q15418, sequence (Q15418 whole entry, looked up): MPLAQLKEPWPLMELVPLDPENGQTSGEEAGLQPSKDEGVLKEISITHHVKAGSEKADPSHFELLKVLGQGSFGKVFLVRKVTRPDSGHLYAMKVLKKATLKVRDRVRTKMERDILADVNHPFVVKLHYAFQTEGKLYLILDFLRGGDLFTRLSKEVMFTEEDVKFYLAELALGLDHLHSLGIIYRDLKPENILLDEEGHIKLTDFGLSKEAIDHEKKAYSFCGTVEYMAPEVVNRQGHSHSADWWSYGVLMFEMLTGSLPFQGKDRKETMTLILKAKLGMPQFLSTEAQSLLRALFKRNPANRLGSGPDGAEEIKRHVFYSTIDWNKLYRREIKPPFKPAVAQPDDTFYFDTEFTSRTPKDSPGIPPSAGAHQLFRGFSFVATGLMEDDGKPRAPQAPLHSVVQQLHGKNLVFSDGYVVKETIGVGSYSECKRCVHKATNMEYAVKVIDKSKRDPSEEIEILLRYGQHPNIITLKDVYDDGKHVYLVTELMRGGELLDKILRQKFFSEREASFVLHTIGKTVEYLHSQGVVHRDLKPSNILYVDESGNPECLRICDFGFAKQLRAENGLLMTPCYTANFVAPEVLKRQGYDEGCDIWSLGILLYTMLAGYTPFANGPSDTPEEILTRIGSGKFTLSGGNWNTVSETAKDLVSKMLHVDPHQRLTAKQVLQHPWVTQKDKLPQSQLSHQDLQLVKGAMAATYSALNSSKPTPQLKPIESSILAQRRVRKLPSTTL

| Target | log2 fold change (vemurafenib) | log2 fold change [1] | log2 fold change (barasertib) | log2 fold change [2] | log2 fold change (volasertib) | log2 fold change [3] | log2 fold change [4] | log2 fold change [5] | log2 fold change (saracatinib) | log2 fold change (sotrastaurin) | log2 fold change (alvocidib) | log2 fold change (Tubastatin A) | log2 fold change [6] | log2 fold change (defactinib) | log2 fold change [7] | log2 fold change (encorafenib) | log2 fold change [8] | log2 fold change (alisertib) | log2 fold change [9] | log2 fold change (gefitinib) |
| --- | --- | --- | --- | --- | --- | --- | --- | --- | --- | --- | --- | --- | --- | --- | --- | --- | --- | --- | --- | --- |
| RBSN (UniProt Q9H1K0) | 0.051 | 0.01 | 0.023 | 0.035 | -0.087 | 0.006 | -0.075 | 0.038 | 0.023 | -0.019 | -0.031 | 0.005 | -0.047 | 0.015 | -0.014 | 0.089 | -0.048 | 0.019 | 0.015 | 0.059 |
| RIOK2 (UniProt Q9BVS4) | -0.074 | 0.006 | -0.053 | 0.016 | -0.026 | -0.03 | -0.115 | 0.066 | -0.023 | 0.04 | -0.021 | -0.098 | 0.438 (active) | 0.105 | 0.127 | -0.025 | 0.029 | -0.005 | -0.051 | -0.011 |
| RFC4 (UniProt P35249) | 0.047 | 0.02 | 0.02 | -0.012 | -0.042 | 0.003 | -0.086 | 0.028 | 0.044 | 0.003 | -0.018 | -0.119 | 0.018 | 0.009 | -0.043 | 0.018 | 0.088 | 0.022 | 0.003 | -0.006 |
| RAB3IL1 (UniProt Q8TBN0) | -0.018 | 0.017 | 0.054 | 0.022 | -0.008 | 0.054 | 0.025 | -0.016 | 0.033 | -0.024 | 0.027 | -0.021 | 0.022 | 0.007 | 0.009 | -0.006 | -0.031 | -0.013 | 0.039 | 0.014 |
| RFC2 (UniProt P35250) | -0.043 | 0.007 | 0.038 | -0.095 | -0.09 | 0.024 | -0.068 | 0.023 | -0.005 | 0.03 | -0.025 | -0.21 | -0.012 | 0.023 | -0.055 | 0.042 | 0.113 | 0.014 | 0.005 | 0.007 |
| RPS6KA1 (UniProt Q15418) | -0.037 | -0.004 | -0.006 | 0.037 | 0.029 | 0.019 | -0.004 | 0.116 | 0.101 | 0.103 | 0.447 (active) | -0.194 | 0.758 (active) | 0.236 | -0.007 | -0.121 | -0.002 | 0.012 | 0.165 | -0.007 |
| RCOR3 isoform 3 (UniProt Q9P2K3) | -0.03 | -0.01 | -0.003 | -0.001 | -0.012 | 0.029 | -0.017 | 0.003 | 0.03 | -0.015 | -0.005 | -0.09 | -0.002 | 0.009 | -0.014 | 0.012 | 0.088 | 0.003 | -0.006 | 0.026 |
| RPL27 (UniProt P61353) | -0.022 | -0.002 | 0.011 | -0.001 | -0.008 | -0.001 | 0.572 (active) | -0.079 | 0.019 | -0.015 | 0.049 | 0.009 | -0.015 | 0.006 | 0.056 | -0.015 | 0.012 | 0.006 | 0.006 | -0.023 |
| RBM23 isoform 2 (UniProt Q86U06) | 0.2 | 0.02 | 0.234 | -0.153 | -0.011 | 0.058 | -0.01 | -0.143 | 0.064 | 0.131 | -0.056 | -0.084 | 0.133 | -0.037 | 0.181 | 0.335 | -0.003 | 0.11 | 0.137 | 0.057 |
| RHAG (UniProt Q02094) | -0.032 | -0.116 | 0.054 | -0.16 | 0.053 | -0.003 | -0.413 (active) | 0.121 | 0.053 | 0.029 | -0.133 | 0.031 | 0.043 | -0.043 | 0.037 | 0.016 | 0.02 | -0.004 | 0.046 | -0.051 |
| SCO1 (UniProt O75880) | -0.027 | -0.012 | -0.008 | -0.009 | 0.025 | -0.027 | -0.01 | 0.016 | 0.006 | 0.016 | 0.002 | -0.031 | -0.051 | -0.004 | 0.053 | -0.004 | -0.57 (active) | -0.096 | 0.014 | -0.015 |
| SAR1B (UniProt Q9Y6B6) | 0.034 | 0 | 0.165 | 0.04 | -0.042 | 0.017 | -0.017 | -0.09 | 0.041 | 0.047 | 0.032 | 0.176 | 0.199 | 0.05 | 0.147 | 0.203 | 0.052 | 0.128 | 0.145 | 0.015 |
| QRSL1 (UniProt Q9H0R6) | 0.134 | 0.012 | 0.044 | -0.004 | -0.057 | 0.008 | -0.178 | -0.138 | -0.056 | 0.071 | -0.028 | -0.021 | -0.012 | -0.068 | -0.051 | -0.015 | -0.005 | 0.014 | 0.014 | -0.045 |
| RFC3 (UniProt P40938) | 0.021 | 0.025 | 0.046 | -0.033 | -0.065 | 0.013 | 0.133 | 0.001 | 0.001 | 0.039 | -0.008 | -0.142 | 0.024 | 0.036 | -0.014 | 0.002 | -0.005 | 0.007 | 0.029 | -0.075 |
| RNF40 (UniProt O75150) | 0.001 | 0.008 | 0.043 | -0.005 | -0.047 | 0.002 | 0.011 | -0.033 | 0.033 | -0.012 | -0.003 | -0.102 | 0.023 | 0.022 | -0.006 | 0.015 | 0.079 | -0.002 | 0 | 0.013 |
| RNF213, A0A0A0MTC1 | 0.017 | 0.025 | 0.076 | -0.038 | -0.077 | 0.027 | -0.05 | -0.053 | 0.027 | 0.043 | -0.003 | -0.081 | 0.023 | -0.02 | -0.04 | 0.054 | -0.061 | 0.013 | 0.012 | -0.012 |
